Source: PubChem BioAssay
The source made the active and inactive calls.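 The calls were made as follows: active = mean inhibition above 46.68%, the untreated control wells mean plus 3 SD; inactive = the rest.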

Target: Nuclear receptor coactivator 1 (Homo sapiens) (UniProt Q15788)
Assay: NCOA1 GAL4-fusion reporter inhibition – cell-based, luminescence, quadruplicate, confirmation (AID 588820);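 also: 0% = DMSO wells and 100% = gossypol 36 µM treated wells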
Conditions: HEK293 GAL4-SRC1 luciferase reporter, at 3.6 µM, hits give high values

Chain of Nuclear receptor coactivator 1 (Homo sapiens) (Q15788 whole entry, looked up, the tested form may be a part): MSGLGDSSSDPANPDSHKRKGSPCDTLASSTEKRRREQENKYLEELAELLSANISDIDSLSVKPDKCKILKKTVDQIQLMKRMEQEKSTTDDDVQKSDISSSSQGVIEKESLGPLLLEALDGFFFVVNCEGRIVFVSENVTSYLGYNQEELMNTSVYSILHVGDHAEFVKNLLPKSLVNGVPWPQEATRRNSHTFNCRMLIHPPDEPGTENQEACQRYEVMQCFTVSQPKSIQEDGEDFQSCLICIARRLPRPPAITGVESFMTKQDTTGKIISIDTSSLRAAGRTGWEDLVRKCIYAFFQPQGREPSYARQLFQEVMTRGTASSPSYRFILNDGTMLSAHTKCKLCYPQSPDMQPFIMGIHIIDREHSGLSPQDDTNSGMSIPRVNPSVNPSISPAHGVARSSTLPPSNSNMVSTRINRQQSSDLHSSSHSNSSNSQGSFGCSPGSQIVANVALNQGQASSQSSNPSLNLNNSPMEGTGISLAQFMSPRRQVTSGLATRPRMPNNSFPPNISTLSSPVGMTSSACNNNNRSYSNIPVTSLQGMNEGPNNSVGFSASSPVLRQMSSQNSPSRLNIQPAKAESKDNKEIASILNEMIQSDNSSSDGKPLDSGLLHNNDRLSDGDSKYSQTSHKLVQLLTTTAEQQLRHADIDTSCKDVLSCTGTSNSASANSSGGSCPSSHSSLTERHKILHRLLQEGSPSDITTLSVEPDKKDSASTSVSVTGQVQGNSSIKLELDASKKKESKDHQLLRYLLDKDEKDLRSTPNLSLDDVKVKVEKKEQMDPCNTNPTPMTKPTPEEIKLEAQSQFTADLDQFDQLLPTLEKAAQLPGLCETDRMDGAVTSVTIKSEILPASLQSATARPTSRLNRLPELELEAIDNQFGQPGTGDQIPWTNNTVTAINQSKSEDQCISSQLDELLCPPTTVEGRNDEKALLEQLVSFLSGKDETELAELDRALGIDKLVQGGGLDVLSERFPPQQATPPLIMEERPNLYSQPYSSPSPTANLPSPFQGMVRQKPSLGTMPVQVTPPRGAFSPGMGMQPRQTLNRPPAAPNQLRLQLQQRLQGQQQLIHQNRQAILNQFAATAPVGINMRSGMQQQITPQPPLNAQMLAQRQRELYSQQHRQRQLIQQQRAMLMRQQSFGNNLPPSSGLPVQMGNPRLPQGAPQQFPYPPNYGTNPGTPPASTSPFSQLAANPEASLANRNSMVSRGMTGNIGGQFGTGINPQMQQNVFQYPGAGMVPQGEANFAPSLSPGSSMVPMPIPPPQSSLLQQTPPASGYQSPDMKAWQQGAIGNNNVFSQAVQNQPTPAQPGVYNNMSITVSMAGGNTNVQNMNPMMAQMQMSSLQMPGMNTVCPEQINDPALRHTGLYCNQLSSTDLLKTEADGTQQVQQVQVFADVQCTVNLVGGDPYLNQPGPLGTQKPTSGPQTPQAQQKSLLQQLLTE

inhibition, inactive:
O=C(Cc1cccs1)N(CC1CCCO1)C1(C(=O)NC2CCCCC2)CCCCC1 (centres undefined) 7.13%, C=C(C)c1cccc(C(C)(C)NC(=O)N(Cc2ccccc2)Cc2ccco2)c1 -2.08%, CC(=O)c1c(C)n(-c2ccc(C)cc2)c2ccc(O)cc12 35%, Cc1cn(Cc2ccccc2Cn2cc(C)c(=O)[nH]c2=O)c(=O)[nH]c1=O -23.2%, COc1ccc(CNC(=O)c2cc3c(C)nc4ccccc4c3o2)c(OC)c1 -5.62%, COc1ccc(NC(=O)CCn2c(=S)[nH]c3ccccc3c2=O)cc1 2.22%, CC(=O)c1cccc(NC(=O)COc2cc3oc(=O)c(CC(C)O)c(C)c3cc2Cl)c1 (centres undefined) 28.4%, CC(Oc1ccc(F)cc1)C(=O)Nc1cc(S(=O)(=O)N2CCCCC2)ccc1N1CCOCC1 (centres undefined) -3.38%, CN1CCN(c2nc(-c3cccs3)nc3ccccc23)CC1 14.3%, Cc1cccc(C)c1NC(=O)C1(C)CCC(=O)N1c1cc(C(C)(C)C)nn1C (centres undefined) -13.6%, CCn1c(=O)n(CC)c2cc(N3CCCC3)c(NC(=O)c3ccccc3OC)cc21 -13.7%, CCCCCN(C(=O)CCC(=O)OCC(=O)N(CC#N)c1ccccc1)c1c(N)n(CCCC)c(=O)[nH]c1=O -5.77%, Cc1ccc(OCC(=O)NNC(=O)c2ccc3c(=O)n4c(nc3c2)CCC4)cc1 -7.39%, Cc1nn(CC(=O)N2CCN(c3cccc(C(F)(F)F)c3)CC2)c(=O)c2cccn12 23.4%, O=C(Nc1ccc(OCC(F)(F)C(F)F)c(C(F)(F)F)c1)c1ccccc1O -35.3%, CC(=O)c1ccc(S(=O)(=O)N2CCN(CCOc3ccc(Br)cc3)CC2)cc1 2.32%, CN1CCc2c(OCc3ccc(F)cc3)cccc2C1=O -8.74%, COc1ccc(-c2[nH]ncc2CN2CCC(O)(c3ccc(Cl)cc3)CC2)cc1 13.2%, CN1CCN(c2ccc(Cl)cc2NC(=O)CC2OC(=O)c3ccccc32)CC1 (centres undefined) -37.2%, CC(C)(C)NC(=O)C1(C)CCC(=O)N1CCCn1ccnc1 (centres undefined) 22.2%, COc1ccc(Nc2nc(-c3cccs3)nc3ccccc23)cc1S(=O)(=O)N1CCOCC1 -30.8%, COc1cc(C(c2sc3nc(C)nn3c2O)N2CCc3ccccc3C2)cc(OC)c1OC (centres undefined) -4.8%, O=S(=O)(c1cccc(C(F)(F)F)c1)N1c2ccccc2-n2cccc2C1c1cccnc1 (centres undefined) 12.9%, COc1ccc(-n2cc(-c3ccccc3)c3c(N4CCOCC4)ncnc32)cc1 -50.7%, CN1c2ccccc2C2(C)CCCC3=Cc4cccc([N+](=O)[O-])c4OC312 (centres undefined) -8.43%, O=C(O)c1ccccc1-c1c2cc(I)c(=O)c(I)c-2oc2c(I)c(O)c(I)cc12 18.7%, O=C(c1cc(COc2c(F)cccc2F)on1)N1CCC(c2ccncc2)CC1 -8.98%, COc1ccccc1NC(=O)NC1(C(=O)N2CCCCC2)CCCCC1 4.76%, O=C1N=C(N2CCCC2)S/C1=C\C=C\c1ccccc1 -93.8%, CC(O)c1nc2cc([N+](=O)[O-])ccc2n1Cc1ccccc1 (centres undefined) -1.46%, CCN1CCN(S(=O)(=O)c2cc(OCC(=O)NC3CCCCC3)c(C)cc2Cl)CC1 -7.06%, O=C1NCCc2c1[nH]c1ccc([N+](=O)[O-])cc21 23.1%, CCCc1cc(C(=O)N(C)CC(=O)Nc2ccc(OCC)c(OCC)c2)sc1C 20.5%, Cc1csc(N=Cc2ccc([N+](=O)[O-])o2)n1 30.6%, O=c1cc(N2CCN(c3ccccc3Cl)CC2)[nH]c(=O)n1Cc1ccc(F)cc1 -4.06%, Cc1c(/C(O)=C2\C(=O)C(=O)N(CCCN(C)C)C2c2ccccc2)cnn1-c1ccccc1 (centres undefined) 6.48%, Cc1ccc(Oc2ccccc2NC(=O)CSCC(=O)Nc2cc(C)on2)cc1 1.59%, COc1ccc(OCCN2CCN(C(=O)c3ccc(OC(F)F)c(OC)c3)CC2)cc1 2.42%, CC1(C)CC(NCc2ccccc2)CCO1 (centres undefined) -24.7%
